{"source": "PubChem BioAssay AID1894", "about": "(NMMLSC, 2009)", "note": "Among all 5,900 compounds or so, about 100 (1.7%) were called active.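 Rule for the calls: active = binding response below 72% of control, or above a set upper limit, though filed actives all read lower; inactive = the rest.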 The full list was thinned out, with actives kept by preference.", "data": [{"target": "Mitogen-activated protein kinase kinase kinase 3 (Homo sapiens) (UniProt Q99759)", "sequence (Q99759 whole entry, looked up)": "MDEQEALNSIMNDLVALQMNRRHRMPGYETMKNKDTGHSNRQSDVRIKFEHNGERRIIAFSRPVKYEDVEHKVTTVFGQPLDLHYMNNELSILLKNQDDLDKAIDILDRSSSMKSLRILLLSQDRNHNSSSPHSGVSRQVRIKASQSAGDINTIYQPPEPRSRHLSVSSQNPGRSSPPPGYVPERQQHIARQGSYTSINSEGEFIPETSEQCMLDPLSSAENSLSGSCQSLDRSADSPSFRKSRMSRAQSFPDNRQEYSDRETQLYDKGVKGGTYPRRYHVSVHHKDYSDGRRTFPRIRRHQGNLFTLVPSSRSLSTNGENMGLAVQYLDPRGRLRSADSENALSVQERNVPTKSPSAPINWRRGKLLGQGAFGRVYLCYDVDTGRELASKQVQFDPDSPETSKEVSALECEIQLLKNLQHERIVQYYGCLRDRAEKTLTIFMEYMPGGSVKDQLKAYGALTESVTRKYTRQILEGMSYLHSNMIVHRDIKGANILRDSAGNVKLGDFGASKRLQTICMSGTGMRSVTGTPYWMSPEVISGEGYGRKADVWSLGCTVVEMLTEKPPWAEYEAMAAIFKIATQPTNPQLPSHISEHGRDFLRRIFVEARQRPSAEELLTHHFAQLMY", "test": "MEKK3 wild-type PB1 binding to MEK5, inhibitors, confirmation, biochemical, bead multiplex flow cytometry, single concentration, wildtype (AID 1894);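 note: 100% = DMSO only wells and 0% = binding blocked by excess unlabeled MEK5; lower values mean stronger disruption of MEK5 binding to MEKK3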", "conditions": "Alexa488-MEK5 binding to MEKK3, at 10 µM, active compounds read low", "values": [{"smiles": "C/C(=N\\NC(=O)CNC(=O)C(c1ccccc1)c1ccccc1)c1ccc(C)cc1", "binding response (% of control)": "108% (inactive)"}, {"smiles": "C=CCn1c(=S)sc2c(=O)[nH]c(C)nc21", "binding response (% of control)": "107% (inactive)"}, {"smiles": "Cc1cccn2c(=O)c(/C=C3\\SC(=S)N(CC(C)C)C3=O)c(NCCCOC(C)C)nc12", "binding response (% of control)": "86% (inactive)"}, {"smiles": "CCOc1ccc(NC(=O)Nc2cc(C)ccc2OC)cc1", "binding response (% of control)": "100% (inactive)"}, {"smiles": "O=C(NCCCN1CCN(c2ccc(F)cc2)CC1)Nc1ccc([N+](=O)[O-])cc1", "binding response (% of control)": "107% (inactive)"}, {"smiles": "CCOC(=O)c1c(Cc2ccc(Cl)cc2)c[nH]c1C", "binding response (% of control)": "107% (inactive)"}, {"smiles": "O=C(O)c1cc(Cl)c(Cl)cc1C(=O)Nc1cccc2ncccc12", "binding response (% of control)": "102% (inactive)"}, {"smiles": "CCNC(=O)CSc1nc(-c2ccccc2)cs1", "binding response (% of control)": "104% (inactive)"}, {"smiles": "COc1cc2c(cc1OC)CN(C(=O)c1ccc(S(=O)(=O)N3CCCCCC3)cc1)CC2", "binding response (% of control)": "100% (inactive)"}, {"smiles": "Cn1c(SCc2nc3ccccc3s2)nnc1-c1ccc2c(c1)OCO2", "binding response (% of control)": "98% (inactive)"}, {"smiles": "Cc1ccc(Nc2nc(CSc3nnc(-c4ccncc4)n3-c3ccccc3C)cs2)cc1", "binding response (% of control)": "103% (inactive)"}, {"smiles": "CN(C)c1ccc(/C=C2\\NC(=S)N(Cc3ccccc3)C2=O)cc1", "binding response (% of control)": "99% (inactive)"}, {"smiles": "c1ccc(Nc2nc(N3CCOCC3)c3ccccc3n2)cc1", "binding response (% of control)": "106% (inactive)"}, {"smiles": "COc1ccc(NC(=O)Cn2nnc(C(=O)NCCc3ccc(OC)c(OC)c3)c2N)cc1", "binding response (% of control)": "102% (inactive)"}, {"smiles": "Cc1cc(C)c(NC(=O)C[N+](C)(C)CC(O)COc2cccc3ccccc23)c(C)c1", "note": "(stereo not drawn)", "binding response (% of control)": "108% (inactive)"}, {"smiles": "COc1cccc(/C=N\\NC(=O)C2=NNC(=O)C2C)c1O", "note": "(stereo not drawn)", "binding response (% of control)": "100% (inactive)"}, {"smiles": "Cc1cccc(CSc2nnc(C)c(=O)n2N)c1", "binding response (% of control)": "103% (inactive)"}, {"smiles": "CN(C)CCCNC(=O)c1cc(C(=O)Cc2ccc(Cl)cc2)c[nH]1", "binding response (% of control)": "98% (inactive)"}, {"smiles": "Cc1c(S(=O)(=O)NCc2ccccc2)c(=O)n(C)c(=O)n1C", "binding response (% of control)": "101% (inactive)"}, {"smiles": "O=C(Nc1cccnc1)c1cc(Cl)ccc1Cl", "binding response (% of control)": "106% (inactive)"}, {"smiles": "COc1ccc(C2CC(=O)Nc3cc(C)c(C)cc32)c(OC)c1OC", "note": "(stereo not drawn)", "binding response (% of control)": "104% (inactive)"}, {"smiles": "CCN(CC)CCCNC(=O)c1ccc2c(=O)n(Cc3ccc4c(c3)OCO4)c(=S)[nH]c2c1", "binding response (% of control)": "101% (inactive)"}, {"smiles": "N=c1c2c(-c3ccccc3)c(-c3ccccc3)n(Cc3ccccc3)c2ncn1CCCO", "binding response (% of control)": "110% (inactive)"}, {"smiles": "Cc1[nH]c2ccc(S(N)(=O)=O)cc2c1C", "binding response (% of control)": "100% (inactive)"}, {"smiles": "COc1ccc(C(=O)C[n+]2ccc(C)cc2)cc1", "binding response (% of control)": "103% (inactive)"}, {"smiles": "CCCc1nnc(SCC(=O)N2C(C)CCCC2C)n1CC", "note": "(stereo not drawn)", "binding response (% of control)": "111% (inactive)"}, {"smiles": "FC(F)(F)c1nc(-c2ccccc2)ncc1-c1nnnn1-c1ccccc1", "binding response (% of control)": "100% (inactive)"}, {"smiles": "CC1CN(C(=O)c2ccccc2NS(=O)(=O)c2cccc([N+](=O)[O-])c2)CC(C)O1", "note": "(stereo not drawn)", "binding response (% of control)": "101% (inactive)"}, {"smiles": "COC(=O)CCc1sc(Nc2ccc(Br)cc2)nc1-c1ccc(OC)cc1", "binding response (% of control)": "106% (inactive)"}, {"smiles": "O=C(NC1CCN(Cc2ccccc2)CC1)c1ccc(Oc2cc(Cl)cc(Cl)c2)o1", "binding response (% of control)": "97% (inactive)"}, {"smiles": "CCc1ccc2nc(Nc3ncc(C(C)=O)c(C)n3)nc(C)c2c1", "binding response (% of control)": "102% (inactive)"}, {"smiles": "Cc1ccc2c(C)c(C(=O)N3CCN(c4ccncc4)CC3)oc2c1C", "binding response (% of control)": "108% (inactive)"}, {"smiles": "O=c1c(/C=N/O)coc2ccc(Cl)cc12", "binding response (% of control)": "101% (inactive)"}, {"smiles": "O=C(COC(=O)CNC(=O)c1ccco1)Nc1ccc(F)cc1", "binding response (% of control)": "103% (inactive)"}, {"smiles": "Cc1cccc(OCCNC(=O)CSc2ccc(C(F)(F)F)cc2[N+](=O)[O-])c1", "binding response (% of control)": "104% (inactive)"}, {"smiles": "COc1cc(-c2nnc(Cn3cc(C(F)(F)F)ccc3=O)o2)cc(OC)c1OC", "binding response (% of control)": "102% (inactive)"}, {"smiles": "CC(C)CC(=O)NC(=S)Nc1cc(C(=O)O)ccc1Cl", "binding response (% of control)": "104% (inactive)"}, {"smiles": "COc1cccc(OC)c1C(=O)Nc1ccc(Cc2ccncc2)cc1", "binding response (% of control)": "101% (inactive)"}, {"smiles": "COc1ccc(N2CCN(Cc3nnc(-c4ccccc4)o3)CC2)cc1", "binding response (% of control)": "96% (inactive)"}, {"smiles": "Cc1ccc(CNC(=O)Cn2c(=O)c3sccc3n(Cc3cccc([N+](=O)[O-])c3)c2=O)cc1", "binding response (% of control)": "102% (inactive)"}, {"smiles": "CC(C)(C)c1nnc(NC(=O)C2c3ccccc3Oc3ccccc32)s1", "binding response (% of control)": "100% (inactive)"}, {"smiles": "CN(c1ccccc1)c1ccc(/C=c2\\s/c(=C(/C#N)C(=O)C(C)(C)C)n(Cc3ccco3)c2=O)cc1", "binding response (% of control)": "69% (active)"}, {"smiles": "O=C(CC1SCCNC1=O)Nc1ccc(Cl)c(Cl)c1", "note": "(stereo not drawn)", "binding response (% of control)": "106% (inactive)"}, {"smiles": "CCCN(CCC)c1nc2c(C)cccn2c(=O)c1/C=C1/SC(=S)N(Cc2ccco2)C1=O", "binding response (% of control)": "86% (inactive)"}, {"smiles": "CCCCOC(=O)c1ccc(N2C(=O)CC(N3CCN(C/C=C/c4ccccc4)CC3)C2=O)cc1", "note": "(stereo not drawn)", "binding response (% of control)": "104% (inactive)"}, {"smiles": "CSCC[C@H](NC(=O)CCCn1nnc2ccccc2c1=O)C(=O)O", "binding response (% of control)": "102% (inactive)"}, {"smiles": "Cc1c(CN2CCC(CO)(CCOc3ccccc3)CC2)[nH]c2ccc(Cl)cc12", "binding response (% of control)": "112% (inactive)"}, {"smiles": "O=C(O)C1CCN(c2ccc([N+](=O)[O-])cc2[N+](=O)[O-])CC1", "binding response (% of control)": "102% (inactive)"}, {"smiles": "Cc1ccc(NC(=S)N(CCCN2CCCC2)Cc2cccn2Cc2ccc(Cl)cc2)cc1", "binding response (% of control)": "104% (inactive)"}, {"smiles": "COc1cc(-c2nc(-c3ccncc3)no2)cc(OC)c1OC", "binding response (% of control)": "104% (inactive)"}, {"smiles": "COc1ccc(C(=O)NCC(=O)N/N=C/c2ccc([N+](=O)[O-])o2)cc1OC", "binding response (% of control)": "93% (inactive)"}, {"smiles": "O=C(c1ccco1)N1CCN(c2cccc(Cl)c2)CC1", "binding response (% of control)": "100% (inactive)"}, {"smiles": "O=C(NNc1c2ccccc2nc2ccccc12)c1cc2ccccc2cc1O", "binding response (% of control)": "51% (active)"}, {"smiles": "Cn1c(C(=O)NCCCN2CCCCC2)cc2sccc21", "binding response (% of control)": "109% (inactive)"}, {"smiles": "O=c1c2ccccc2c(-c2ccccc2)nn1Cc1ccccc1", "binding response (% of control)": "97% (inactive)"}, {"smiles": "O=C(O)/C(=C/c1cccnc1)NC(=O)c1ccccc1", "binding response (% of control)": "104% (inactive)"}, {"smiles": "Cc1cc(C)nc(-n2ncc3c2CC(c2ccc(C(C)C)cc2)CC3=O)n1", "note": "(stereo not drawn)", "binding response (% of control)": "99% (inactive)"}, {"smiles": "CCOC(=O)c1sc2nc(C)nc(SCC(N)=O)c2c1C", "binding response (% of control)": "109% (inactive)"}, {"smiles": "C/C(CC(=O)NC(C)(C)C)=N\\NC(=O)c1ccco1", "binding response (% of control)": "100% (inactive)"}, {"smiles": "c1ccc(CN2CCC(N=C3NN=C(c4ccc5c(c4)OCCO5)CS3)CC2)cc1", "binding response (% of control)": "117% (inactive)"}, {"smiles": "CCCn1c(=N)n(CC(=O)c2ccc(Cl)c(Cl)c2)c2ccccc21", "binding response (% of control)": "109% (inactive)"}, {"smiles": "Fc1ccc(-c2ccc(CNCc3ccccn3)o2)cc1Cl", "binding response (% of control)": "103% (inactive)"}, {"smiles": "CCOc1cc(C2C(C(=O)OC)=CN(C3CCCC3)C=C2C(=O)OC)cc(Br)c1O", "binding response (% of control)": "109% (inactive)"}]}]}
